Assay results from the supplement of paper PMC8387472.

How the values were obtained:
Settings in all cases: mESC; 2uM; 72 h treatment, harvest day 5
[1] = compound: O=c1cc(N2CCOCC2)oc2c(-c3ccc4c(c3)OCCO4)csc12; experiment: fraction of edited reads among all mapped reads; higher = more Cas9 editing
Mercaptopurine (6-MP) = compound: S=c1[nH]cnc2nc[nH]c12 [Mercaptopurine (6-MP)]; experiment: as above
[2] = compound: S=c1nc[nH]c2nc[nH]c12 [6-Mercaptopurine (6-MP) Monohydrate]; experiment: as above
[3] = compound: CC(=O)O/N=C1\C(=O)N(Cc2cc(Cl)ccc2Cl)c2ccc(Cl)cc21; experiment: fraction of microhomology deletions among edited reads; higher = more MH deletions
[4] = compound: CC(C)(C#N)c1ccc(N2C(=O)OCc3cnc4ccc(-c5cnc6ccccc6c5)cc4c32)cc1; experiment: as above
[5] = compound: CCCCOc1c(C(=O)c2c(F)cc(C)cc2F)c[nH]c2nncc1-2; experiment: as above
[6] = compound: CCN1CCN(CC(=O)Nc2ccc(-c3cccc4c(=O)cc(N5CCOCC5)oc34)c3sc4ccccc4c23)CC1; experiment: as above
[7] = compound: CCc1c2c(nc3ccc(OC(=O)N4CCC(N5CCCCC5)CC4)cc13)-c1cc3c(c(=O)n1C2)COC(=O)[C@]3(O)CC [Irinotecan HCl Trihydrate]; experiment: as above
[8] = compound: CCn1c(=O)c(-c2ccc(Cl)cc2Cl)cc2cnc(Nc3ccc(N4CCNCC4)c(F)c3)nc21; experiment: as above
[9] = compound: CNc1ccc([N+](=O)[O-])c(Nc2ccc3[nH]ncc3c2)n1; experiment: as above
Rifapentine = compound: CO[C@H]1/C=C/O[C@@]2(C)Oc3c(C)c(O)c4c(O)c(c(/C=N/N5CCN(C6CCCC6)CC5)c(O)c4c3C2=O)NC(=O)/C(C)=C\C=C\[C@H](C)[C@H](O)[C@@H](C)[C@@H](O)[C@@H](C)[C@H](OC(C)=O)[C@@H]1C [Rifapentine]; experiment: as above
[10] = compound: COc1ccccc1-c1cc(Nc2cccc(CS(N)(=O)=O)c2)ncn1; experiment: as above
[11] = compound: C[C@@H]1CN(CC(=O)Nc2ccc3c(c2)Cc2cccc(-c4cc(=O)cc(N5CCOCC5)o4)c2S3)C[C@H](C)O1; experiment: as above
[12] = compound: Cc1cc(C)nc(SCC(=O)Nc2ncc(Cc3cccc4ccccc34)s2)n1; experiment: as above
[13] = compound: Cc1cccc(CC(=O)N2CCc3c2ccc(-c2cn(C)c4ncnc(N)c24)c3F)n1; experiment: as above
[14] = compound: NC(=O)c1ccc2nc(-c3ccc(Oc4ccc(Cl)cc4)cc3)[nH]c2c1 [Chk 2 inhibitor II (BML-277)]; experiment: as above
Tucidinostat (Chidamide) = compound: Nc1cc(F)ccc1NC(=O)c1ccc(CNC(=O)/C=C/c2cccnc2)cc1 [Tucidinostat (Chidamide)]; experiment: as above
Pemetrexed = compound: Nc1nc2[nH]cc(CCc3ccc(C(=O)N[C@@H](CCC(=O)O)C(=O)O)cc3)c2c(=O)[nH]1 [Pemetrexed]; experiment: as above
[15] = compound: Nc1ncnc2c1c(-c1cnc3[nH]ccc3c1)nn2C1CCCC1; experiment: as above
[16] = compound: O=C(c1cccc(Cl)c1F)N1CCN(Cc2cccc(Nc3nccs3)n2)CC1; experiment: as above

Target	fraction of edited reads among all mapped reads [1]	fraction of edited reads among all mapped reads (Mercaptopurine (6-MP))	fraction of edited reads among all mapped reads [2]	fraction of microhomology deletions among edited reads [3]	fraction of microhomology deletions among edited reads [4]	fraction of microhomology deletions among edited reads [5]	fraction of microhomology deletions among edited reads [6]	fraction of microhomology deletions among edited reads [7]	fraction of microhomology deletions among edited reads [8]	fraction of microhomology deletions among edited reads [9]	fraction of microhomology deletions among edited reads (Rifapentine)	fraction of microhomology deletions among edited reads [10]	fraction of microhomology deletions among edited reads [11]	fraction of microhomology deletions among edited reads [12]	fraction of microhomology deletions among edited reads [13]	fraction of microhomology deletions among edited reads [14]	fraction of microhomology deletions among edited reads (Tucidinostat (Chidamide))	fraction of microhomology deletions among edited reads (Pemetrexed)	fraction of microhomology deletions among edited reads [15]	fraction of microhomology deletions among edited reads [16]
40.0 (DMSO control at this site: 1-bp insertion 0.072, MH deletion 0.192, edited 0.189) GCGAATCAACTGTTCAACAACAGCAGCAGCCACCTGGAGGACTACAGTGGCCTGTCCGTGT	0.107	0.24	0.175	0.2	0.177	0.179	0.26	0.196	0.21	0.184	0.211	0.146	0.0486	0.173	0.156	0.181	0.145	0.169	0.139	0.137
1.0 (DMSO control at this site: 1-bp insertion 0.521, MH deletion 0.323, edited 0.141) GTGTCACAGTGCACGAGTGACGGGATAATGTGCTGACAGGTAATTGATAGGCTTCCAACTT	0.0814	0.187	–	0.293	0.269	0.238	0.461	0.246	0.293	0.218	0.256	0.224	0.0962	0.248	0.227	0.243	0.215	0.342	0.163	0.209
8.0 GCATGCGTGTTTTGGGACAATGTAGTATACATTTGGGAGGCTCTCAGCTTTTCCCAATAAA	–	–	0.017	0.107	0.0584	0.0574	–	–	–	–	–	–	–	0.0765	–	–	0.0826	0.127	0.0866	–
27.0 CCAGAATTAGAACATATCATCTGGACCCTTTTCCATCTGGACCCTTTTCCAGCACACCCTG	0.0389	0.0718	0.0546	0.162	0.195	0.138	–	0.0693	–	0.225	0.214	0.156	–	0.104	–	–	0.174	–	0.105	–
15.0 GCGCCTCCAATGACCCAGTGGGATCCTACTCCATAATGGGATCCTGGGGATTCCTCGCTCC	–	–	0.132	0.354	0.378	–	–	–	–	–	0.426	–	–	0.39	–	–	0.289	–	–	–
0.0 (DMSO control at this site: 1-bp insertion 0.463, MH deletion 0.339, edited 0.14) AGGATTACCGAGACCTACGCGAACCGAAATCGCTGTCCGGTGCGCAAGCAGGGCTGGCGTC	0.0913	0.181	0.128	0.346	0.314	0.312	0.552	0.345	0.394	0.304	0.37	0.294	0.108	0.304	0.291	0.331	0.275	0.346	0.23	0.201
2.0 (DMSO control at this site: 1-bp insertion 0.364, MH deletion 0.356, edited 0.125) GGTGCCCCCGAGACCTACGCGAACCGAAATCGATGTCCGGTGCGCAAGCAGGGCTGGCGTC	0.0694	0.166	0.112	0.422	0.343	0.375	0.513	0.414	0.384	0.345	0.417	0.327	0.123	0.378	0.3	0.397	0.303	0.408	0.262	0.256
44.0 (DMSO control at this site: 1-bp insertion 0.181, MH deletion 0.512, edited 0.123) ACACATACCTTCTTCGAGGCAGCCAGCATGATGAGACAGGTCTCCCACAAACACATCGTGT	0.091	0.173	0.13	0.553	0.526	0.528	0.637	0.469	0.547	0.506	0.531	0.451	0.295	0.506	0.384	0.539	0.491	0.583	0.479	0.486
42.0 (DMSO control at this site: 1-bp insertion 0.145, MH deletion 0.655, edited 0.132) GGGCTAAACCTATGAGCACAGTAGAACTAAGGGTGGGTGGTGTAGCTAAAGAACTTGACCA	0.0994	0.171	0.109	0.699	0.678	0.696	0.734	0.672	0.706	0.633	0.683	0.653	0.384	0.667	0.682	0.634	0.607	0.634	0.571	0.62
43.0 (DMSO control at this site: 1-bp insertion 0.134, MH deletion 0.714, edited 0.104) AGTTTAACTTACTCCGGCCAAAAAAGAACTGCACCTCTGGAGCGGGTTAGTGGTGGTGGTA	0.0695	0.165	0.114	0.72	0.687	0.69	0.711	0.676	0.77	0.703	0.683	0.663	0.698	0.639	0.717	0.677	0.68	0.625	0.662	0.686
29.0 (DMSO control at this site: 1-bp insertion 0.084, MH deletion 0.745, edited 0.133) TTGATGAACTTCCTCTTCTTCTCATGTCTCCGGTCTCCGGTAGGCCACGTGCATGGCCACT	0.0905	0.171	0.127	0.727	0.728	0.734	0.773	0.719	0.757	0.738	0.751	0.667	0.482	0.692	0.702	0.741	0.686	0.691	0.696	0.662
18.0 (DMSO control at this site: 1-bp insertion 0.114, MH deletion 0.789, edited 0.094) GCGCAAGTGCATAAGTTTTTCTTAAGGCGTGCCTTTAAGGCGTGCCTTTGTCGGTCCTGGA	0.0717	0.112	0.0789	0.794	0.798	0.787	0.866	0.789	0.794	0.793	0.805	0.779	0.683	0.791	0.755	0.812	0.797	0.78	0.768	0.777
45.0 (DMSO control at this site: 1-bp insertion 0.017, MH deletion 0.666, edited 0.101) TTACACAGCATGAACTGCTAGGTGATGATGTCAGATTCGGTTTTACTAACTTCTCCAAAAA	0.0613	0.128	0.092	0.623	0.655	0.62	0.654	0.631	0.655	0.622	0.624	0.614	0.515	0.608	0.655	0.617	0.624	0.574	0.54	0.598
34.0 (DMSO control at this site: 1-bp insertion 0.184, MH deletion 0.385, edited 0.103) ATTATAGGACCCTGAGGGAGCAGAGATGTGGGAATGGGGGCCGAGCCAATTGTGATGTAAG	0.0512	0.114	0.0949	0.51	0.538	0.496	0.585	0.527	0.53	0.524	0.567	0.502	0.342	0.517	0.483	0.486	0.409	0.413	0.39	0.39
47.0 (DMSO control at this site: 1-bp insertion 0.095, MH deletion 0.585, edited 0.118) GAGTGGTCCCGAGCCAGGAACTGTGTGTGTTGCAGGGGGGCAGTAACTCCCCAACTCCCTC	0.0673	0.143	0.101	0.564	0.539	0.518	0.62	0.473	0.597	0.542	0.57	0.469	0.319	0.528	0.477	0.494	0.442	0.503	0.389	0.453
46.0 TTAAGAGCAATGTTCACGCAACTTGAAATTATATCTGTGGTCTTCAAATTGTCTTTTGTCA	–	–	0.0652	–	0.597	0.422	–	–	–	0.376	0.417	–	–	–	–	–	0.327	0.431	0.497	–
3.0 (DMSO control at this site: 1-bp insertion 0.109, MH deletion 0.149, edited 0.09) TGCTAGCGCCCCCACAAAGCGGACCAGCCAGCACTATAGGGAATAAGGCCAACTTGCACCC	0.0464	0.123	0.0926	0.225	0.161	0.199	0.266	0.222	0.226	0.188	0.188	0.178	0.0553	0.188	0.186	0.237	0.204	0.171	0.166	0.193
20.0 (DMSO control at this site: 1-bp insertion 0.349, MH deletion 0.138, edited 0.084) TACAGGTGTAGACTGGTTACGTGGCTGCGGAATTGACTGGTTACGTGGCTGCGGAATTTTG	0.0465	0.111	0.082	0.235	0.239	0.174	0.285	0.222	0.12	0.136	0.246	0.159	0.0478	0.203	0.191	0.203	0.215	0.263	0.133	0.125
33.0 (DMSO control at this site: 1-bp insertion 0.008, MH deletion 0.771, edited 0.112) CATTAAGAGCAGCTGCCGGCCCCCAAGTGGACAGAGCTGGCCCTGCTGATTCAACAGTGCA	0.0578	0.144	0.0975	0.714	0.71	0.717	0.76	0.741	0.716	0.727	0.724	0.681	0.583	0.722	0.732	0.712	0.706	0.682	0.708	0.688
30.0 (DMSO control at this site: 1-bp insertion 0.074, MH deletion 0.67, edited 0.142) GAGCTGGCATGAGTATTTGTGCCACATGGCTCCCACATGGCTCCACATGCAAGTTTGAAAC	0.0819	0.165	0.115	0.699	0.725	0.723	0.761	0.727	0.708	0.699	0.684	0.599	0.335	0.69	0.586	0.67	0.607	0.644	0.635	0.638
